CHO-K1 Ca antag: M1 antagonist counterscreen hit in parental CHO-K1 cells | ATP-induced calcium, Fluo-8 fluorescence | inhibition, % at 3 µM | 0.6% of 360,000 active | AID 602250;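 active = inhibition above a per-plate cutoff, the plate's mean sample inhibition plus 3 SD, cut at about 24% in these data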;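 also: 0% = DMSO plus EC80 ATP and 100% = DMSO alone without ATP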
M1 ag: human M1 muscarinic receptor agonists, primary screen, Fluo-8 calcium fluorescence, CHO-K1 cells, HTS. Muscarinic acetylcholine receptor M1 (Homo sapiens), P11229. CHO-K1 hM1, agonist mode; 0% DMSO, 100% acetylcholine EC100. activation, % at 3 µM. 0.33% of 360,000 active;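 active = activation above the run's mean compound activation plus 3 SD, cut at about 16% in these data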;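 also: peak over basal fluorescence ratio within a 140 s kinetic read after compound addition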
Target sequence (P11229 whole entry, looked up): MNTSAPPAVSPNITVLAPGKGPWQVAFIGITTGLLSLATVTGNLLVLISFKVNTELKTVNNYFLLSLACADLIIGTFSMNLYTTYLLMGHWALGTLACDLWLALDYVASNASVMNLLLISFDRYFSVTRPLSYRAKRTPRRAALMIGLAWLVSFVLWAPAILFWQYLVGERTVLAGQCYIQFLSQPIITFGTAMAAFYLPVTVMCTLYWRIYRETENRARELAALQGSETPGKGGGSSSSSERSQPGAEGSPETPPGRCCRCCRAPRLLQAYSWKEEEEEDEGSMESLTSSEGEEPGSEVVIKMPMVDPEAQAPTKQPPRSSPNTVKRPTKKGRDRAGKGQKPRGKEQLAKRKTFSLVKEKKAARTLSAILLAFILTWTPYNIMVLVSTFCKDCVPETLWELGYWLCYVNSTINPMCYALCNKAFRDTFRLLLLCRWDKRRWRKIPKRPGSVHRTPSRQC
CHO-K1 Ca ag: counter-screen for M1 agonists: effect in parental CHO-K1 cells; activation, % at 3 µM; Fluo-8 calcium fluorescence; scaled to maximal ATP response, vehicle zero; 0.48% of 360,000 active; in the data active = activation above about 15%;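 also: untransfected CHO-K1 host cells lacking M1 receptor as counterscreen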
M1 antag: human M1 muscarinic receptor antagonists, primary screen, CHO-K1 cells, Fluo-8 calcium fluorescence, 1536-well | Muscarinic acetylcholine receptor M1 (Homo sapiens), P11229 | CHO-K1 hM1, ACh EC80 antagonist | inhibition, % at 3 µM | 1.3% of 360,000 active | AID 588852, 2011;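 active = percent inhibition above its own plate's cutoff, namely the mean of that plate's compound wells plus 3 SD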;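 also: peak over basal fluorescence ratio during 140 s after agonist addition; 0% = ACh EC80 plus DMSO and 100% = DMSO alone without agonist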
CHO-K1 Ca PAM: nonselective calcium activators in parental CHO-K1 cells, primary screen, counter-screen for M1 PAM project, cell-based, Fluo-8 calcium fluorescence, full deck, 1536-well | ATP EC20; 0% at ATP EC20, 100% at ATP max | activation, % at 3 µM | 0.02% of 360,000 active | AID 602247, 2012;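 active = activation above the run cutoff, the mean activation of all test compounds plus 3 SD, cut at about 40% in these data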;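 also: peak over basal fluorescence ratio in a 140 s read after ATP addition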
CHRM1 PAM: human M1 muscarinic receptor positive allosteric modulators, primary screen, CHO-K1 cells, Fluo-8 calcium fluorescence, 1536-well; 0.088% of 360,000 active; CHO-K1 hM1, ACh EC20; 0% = ACh EC20, 100% = maximal ACh; AID 588819, 2011; activation, % at 3 µM; Muscarinic acetylcholine receptor M1 (Homo sapiens), P11229; in the data active = activation above about 19%, passing the limit was not always enough
* hit, by the source's call. Compounds with a hit are over-represented: about 2.3% of the library has one in this group of screens.

SMILES	CHO-K1 Ca antag	M1 ag	CHO-K1 Ca ag	M1 antag	CHO-K1 Ca PAM	CHRM1 PAM
O=S(=O)(NC1CCN(Cc2ccccc2)CC1)c1ccc(Cl)cc1	-13	-7	4	52*	13	-24
CNC(=O)Nc1cccc(C(F)(F)F)c1	-6	-1	1	1	15	6
O=C(NCc1ccc(Cl)cc1)c1ccc(CNc2c(N3CCCC3)c(=O)c2=O)cc1	-6	-4	1	9	11	-4
Cc1cccc(/C=N/NC(=O)c2cc(C)nc3ccccc23)n1	-6	-3	3	0	-2	1
COc1cccc(Cn2nnc(C(=O)Nc3cc(C)ccc3OC)c2N)c1	26*	2	0	-17	-12	9
CC(=O)NC(=S)Nc1ccc(NC(=S)NC(=O)c2cccs2)cc1	-5	-1	1	-4	12	3
Cc1cc(C)c(NC(=O)c2ccc3c(c2)C(=O)N(Cc2cccnc2)C3=O)c(C)c1	-8	-2	2	-5	12	5
CC(C)(CNC(=O)c1cccc(S(=O)(=O)Nc2ccc(SC(F)F)cc2)c1)N1CCOCC1	9	1	1	35*	-17	-15
Cc1nn(C)cc1CN1CCCC(C(=O)c2ccc(-c3ccccc3)c(F)c2)C1 (stereo not given)	12	-9	26*	52*	15	-26
CCC(CC)C(=O)Nc1cccc(C(=O)Nc2ccc(OC)cc2[N+](=O)[O-])c1	-5	23*	2	19	12	-4
CC(=O)c1c(C)[nH]c(C(=O)OCC(=O)Nc2cccc(S(=O)(=O)N(C)C)c2)c1C	-7	-4	0	-11	1	9
FC(F)(F)c1cccnc1Oc1ccc(C2=NCCS2)cc1	-9	24*	2	-6	22	1
Cc1c(C(=O)N2CCN(c3ccccc3)CC2)sc2ncnc(N3CCN(c4ccccn4)CC3)c12	-13	-3	3	-3	1	3
O=C(COC(=O)CCc1nc2ccccc2c(=O)[nH]1)Nc1ccccc1OC(F)F	9	5	0	-15	3	24*
COc1ccccc1NC(=S)N1CCc2cc(OC)c(OC)cc2C1	24*	-3	0	-1	-17	-1
Cc1nnc2ccc(Oc3ccc(-c4ccccc4)cc3)nn12	40*	-3	10	34*	-8	-12
CC(CC12CC3CC(CC(C3)C1)C2)NCc1ccccc1O (stereo not given)	-4	2	10	-5	24	6
COc1ccc(-c2nn(-c3ccccc3)cc2C(=O)NC(=S)Nc2cc(Cl)ccc2Cl)cc1	-5	1	0	-37	10	26*
COc1ccc(-c2nc3ccccc3c(=O)n2-c2c(C)n(C)n(-c3ccccc3)c2=O)cc1	5	0	0	-12	-22	9
CCOC(=O)C1=C(C)Nc2ccccc2N/C1=N\S(=O)(=O)c1ccc(Cl)cc1	-7	-7	5	37*	-1	-15
CCOC(=O)CSc1nc2sc3c(c2c(=O)n1C1CCCCC1)CCN(C)C3	1	-7	0	24*	8	-25
O=C(NCc1nc(-c2ccc(C(F)(F)F)cc2)no1)Nc1ccc(F)cc1F	-3	0	2	-10	4	-3
O=C(CNC(=O)N1CC(=O)Nc2ccccc21)NCc1cccc(Cl)c1	-9	-2	0	-3	9	4

Assay outcomes: PubChem BioAssay, The Scripps Research Institute Molecular Screening Center
